The antibiotic and cytotoxicity screens of Wong et al. (2023)
Among all 39,000 compounds or so, about 3,300 (8.5%) were called active. This excerpt belongs to a sample that is enriched for actives.

System: HepG2
Assay: cytotoxicity call (relative viability < 0.9)
Conditions: 10 µM

Row | SMILES | cytotoxicity call
1 | CC(O)C(=O)O.CCOc1ccc2nc3cc(N)ccc3c(N)c2c1 | active
2 | Cc1noc(C)c1S(=O)(=O)N(C)C[C@H]1Oc2ccc(NC(=O)C3CCCCC3)cc2CC(=O)N([C@@H](C)CO)C[C@H]1C | inactive
3 | C[C@H]1CN([C@@H](C)CO)S(=O)(=O)c2ccc(C#Cc3ccncc3)cc2O[C@H]1CN(C)C(=O)C1CCC1 | inactive
4 | Nc1nc(=O)c2c([nH]1)NC[C@H](CNc1ccc(C(=O)N[C@@H](CCC(=O)O)C(=O)O)cc1)N2C=O | inactive
5 | CC(C)NC(=O)Nc1ccc2c(c1)C(=O)N([C@@H](C)CO)C[C@@H](C)[C@@H](CN(C)Cc1ccc(-c3ccccc3)cc1)O2 | active
6 | C[C@H]1CN([C@@H](C)CO)C(=O)c2cccc(NC(=O)Nc3ccc(C(F)(F)F)cc3)c2O[C@@H]1CN(C)Cc1ccc(C(F)(F)F)cc1 | active
7 | Cc1noc(C)c1S(=O)(=O)N(C)C[C@@H]1Oc2ccc(NS(=O)(=O)c3ccc(Cl)cc3)cc2CC(=O)N([C@@H](C)CO)C[C@@H]1C | inactive
8 | Cn1cc(CN2CCC(C(=O)N[C@@H](c3ccc(F)cc3)c3ccc4ccccc4n3)CC2)c2ccccc21 | active
9 | Cc1ccc(S(=O)(=O)Nc2ccc3c(c2)CC(=O)N([C@H](C)CO)C[C@H](C)[C@@H](CN(C)Cc2ccc(Cl)c(Cl)c2)O3)cc1 | inactive
10 | COc1cc([C@H]2OC[C@@H]3[C@H]2CO[C@H]3c2cc(OC)c(O[C@@H]3O[C@H](CO)[C@@H](O)[C@H](O)[C@H]3O)c(OC)c2)cc(OC)c1OC | inactive
11 | C[C@H](CO)N1C[C@H](C)[C@@H](CN(C)Cc2ccc(C(F)(F)F)cc2)Oc2ccc(NC(=O)Cc3ccccc3)cc2C1=O | inactive
12 | Cc1ccc(S(=O)(=O)Nc2ccc3c(c2)C(=O)N([C@H](C)CO)C[C@H](C)[C@@H](CN(C)C(=O)NC2CCCCC2)OCCCC[C@H](C)O3)cc1 | inactive
13 | COc1ccc(C(=O)NCc2ccc(OCCN(C)C)cc2)cc1OC | inactive
14 | C=CC[C@H](Nc1ccccc1C)c1ccc(Cl)cc1 | inactive
15 | COC1=C(CC=C(C)C)C(=O)c2ccccc2C1=O | active
16 | C[C@H]1CN([C@@H](C)CO)C(=O)c2cccc(NC(=O)Nc3ccc(C(F)(F)F)cc3)c2O[C@@H]1CN(C)CC1CCCCC1 | active
17 | C[C@@H]1CCCCO[C@@H](CN(C)C(=O)Nc2ccc(C(F)(F)F)cc2)[C@@H](C)CN([C@H](C)CO)C(=O)c2cc(NS(=O)(=O)c3ccccc3)ccc2O1 | active
18 | Cn1c(=O)c2c(ncn2CCNC2=NCCC2)n(C)c1=O | inactive
19 | Cc1ccc(S(=O)(=O)Nc2ccc3c(c2)CC(=O)N([C@H](C)CO)C[C@H](C)[C@@H](CN(C)Cc2ccc(Oc4ccccc4)cc2)O3)cc1 | inactive
20 | CC(C)CNC(=O)C(=O)NC(C)C | inactive
21 | C[C@H]1CN([C@@H](C)CO)C(=O)c2cc(NC(=O)CCN3CCOCC3)ccc2O[C@H]1CN(C)Cc1ccccc1 | inactive

Row | SMILES | cytotoxicity call
22 | COc1ccc(S(=O)(=O)N(C)C[C@@H]2Oc3ccc(NC(=O)Cc4ccccc4)cc3CC(=O)N([C@H](C)CO)C[C@H]2C)cc1 | inactive
23 | Cc1cccc(-n2cc(CN)cn2)c1 | inactive
24 | C[C@@H]1CN([C@H](C)CO)C(=O)c2cc(NC(=O)Cc3cn(C)c4ccccc34)ccc2O[C@H]1CN(C)Cc1ccc(-c2ccccc2)cc1 | inactive
25 | O=C(C[C@@H]1CC[C@@H]2[C@H](COC[C@H](O)CN2S(=O)(=O)c2ccc(Cl)cc2)O1)N1CCc2ccccc2C1 | inactive
26 | CNC[C@H]1OCCCC[C@H](C)Oc2ccc(NC(=O)Nc3ccc(C(F)(F)F)cc3)cc2C(=O)N([C@H](C)CO)C[C@@H]1C | inactive
27 | C[C@H]1CCCCO[C@H](CN(C)CC2CCCCC2)[C@@H](C)CN([C@@H](C)CO)C(=O)c2cc(NC(=O)Nc3cccc4ccccc34)ccc2O1 | active
28 | C[C@H]1CN([C@@H](C)CO)C(=O)c2cc(C#CCC3CCCC3)cnc2O[C@@H]1CN(C)C(=O)c1cnccn1 | inactive
29 | C[C@H]1CN([C@@H](C)CO)C(=O)c2cc(C#CC3CCCCC3)cnc2O[C@@H]1CN(C)C(=O)c1ccncc1 | inactive
30 | C[C@@H]1CN([C@@H](C)CO)C(=O)Cc2cc(NC(=O)Nc3ccccc3)ccc2O[C@H]1CN(C)Cc1ccc(C(F)(F)F)cc1 | active
31 | C[C@@H]1CCCCO[C@@H](CN(C)S(=O)(=O)c2ccc(Cl)cc2)[C@H](C)CN([C@H](C)CO)C(=O)c2cc(NS(=O)(=O)c3cccs3)ccc2O1 | active
32 | COc1ccc(S(=O)(=O)Nc2ccc3c(c2)C(=O)N([C@@H](C)CO)C[C@@H](C)[C@@H](CN(C)C(=O)Nc2ccc4c(c2)OCO4)OCCCC[C@@H](C)O3)cc1 | active
33 | COc1ccc(S(=O)(=O)Nc2cccc3c2O[C@@H](CN(C)S(=O)(=O)c2cn(C)cn2)[C@H](C)CN([C@@H](C)CO)C3=O)cc1 | inactive
34 | O=C(C[C@H]1CC[C@H]2[C@@H](COC[C@@H](O)CN2S(=O)(=O)c2cccc(Cl)c2)O1)NCc1ccc2c(c1)OCO2 | inactive
35 | CO[C@@H]1CN(C)C(=O)c2cc(NC(=O)NC(C)C)ccc2OC[C@H](C)N(Cc2ccc(-c3ccccn3)cc2)C[C@H]1C | inactive
36 | C[C@@H]1CN([C@@H](C)CO)C(=O)c2cc(NC(=O)c3ccncc3)ccc2O[C@@H]1CN(C)Cc1ccc(-c2ccccc2)cc1 | inactive
37 | COc1ccc(NC(=O)Nc2ccc3c(c2)CC(=O)N([C@@H](C)CO)C[C@@H](C)[C@H](CN(C)Cc2ccc(Oc4ccccc4)cc2)O3)cc1 | active
38 | O=C(C[C@H]1CC[C@H](NC(=O)Cc2ccccn2)[C@H](CO)O1)NCCc1ccncc1 | inactive
39 | Cc1noc(C)c1NC(=O)N(C)C[C@@H]1OCCCC[C@H](C)Oc2ccc(NS(=O)(=O)c3ccccc3)cc2C(=O)N([C@H](C)CO)C[C@@H]1C | inactive
40 | O=C(N[C@@H]1C=C[C@H](CC(=O)N2CCOCC2)O[C@@H]1CO)c1ccccn1 | inactive
41 | C[C@H]1CN([C@@H](C)CO)C(=O)c2cccc(NC(=O)Nc3ccc(C(F)(F)F)cc3)c2O[C@H]1CN(C)C(=O)Nc1ccc(C(F)(F)F)cc1 | inactive
42 | COc1ccc(CNC(=O)C[C@H]2C[C@@H]3c4cc(NS(=O)(=O)c5ccc(F)cc5)ccc4O[C@@H]3[C@H](CO)O2)cc1 | inactive

Row | SMILES | cytotoxicity call
43 | CN(C)CC#Cc1ccc([C@@H]2[C@H]3CN(C(=O)c4cccnc4)CC(=O)N3[C@H]2CO)cc1 | inactive
44 | C[C@H]1CN([C@@H](C)CO)C(=O)c2cccc(NC(=O)C3CC3)c2O[C@H]1CN(C)S(=O)(=O)c1ccccc1 | inactive
45 | CN(C)CCCNC(=O)C[C@@H]1CC[C@@H]2[C@H](COC[C@H](O)CN2C(=O)Nc2cc(Cl)cc(Cl)c2)O1 | inactive
46 | C[C@H](CO)N1C[C@H](C)[C@@H](CN(C)CC2CCCCC2)Oc2c(NC(=O)CCCCCC(=O)Nc3ccccc3N)cccc2C1=O | inactive
47 | C[C@H]1CCCCO[C@H](CN(C)C(=O)Cc2ccccc2)[C@@H](C)CN([C@@H](C)CO)C(=O)c2cc(NC(=O)C3CCCCC3)ccc2O1 | inactive
48 | Cc1ccc(S(=O)(=O)N(C)C[C@H]2Oc3cc(C#Cc4ccccc4)ccc3S(=O)(=O)N([C@@H](C)CO)C[C@H]2C)cc1 | inactive
49 | C[C@H](CO)N1C[C@H](C)[C@@H](CN(C)C(=O)Nc2ccc3c(c2)OCO3)Oc2ccc(NC(=O)Nc3ccc(C(F)(F)F)cc3)cc2CC1=O | inactive
50 | C[C@H]1CN([C@@H](C)CO)C(=O)Cc2cc(NC(=O)Cc3cn(C)c4ccccc34)ccc2O[C@@H]1CN(C)Cc1ccc(C(F)(F)F)cc1 | active
51 | COc1ccc(CNC(=O)C[C@@H]2CC[C@@H]3[C@@H](COc4ccc(NC(=O)C5CC5)cc4C(=O)N3C)O2)cc1 | inactive
52 | OC[C@@H]1CCCO1 | inactive
53 | COc1oc(C(=O)NC2CCCCC2)c(-c2ccc(Cl)cc2)c1S(=O)(=O)c1ccc(Cl)cc1 | inactive
54 | Cc1cc2cc(C)nn2c(N)n1 | inactive
55 | O=C(C[C@@H]1CC[C@H](NC(=O)CN2CCOCC2)[C@@H](CO)O1)NC1CCC1 | inactive
56 | COc1ccc(NC(=O)Nc2cccc3c2O[C@@H](CN(C)C(=O)Nc2cccc4ccccc24)[C@H](C)CN([C@H](C)CO)C3=O)cc1 | inactive
57 | CNC(=O)C(=O)NCCc1c[nH]c2ccccc12 | inactive
58 | Cc1ccc(S(=O)(=O)Nc2ccc3c(c2)C(=O)N([C@@H](C)CO)C[C@H](C)[C@@H](CN(C)Cc2ccc4c(c2)OCO4)OCCCC[C@H](C)O3)cc1 | inactive
59 | Cc1cc(=O)nc2[nH][nH]c(=S)n12 | inactive
60 | COc1ccccc1C#Cc1cnc2c(c1)C(=O)N([C@H](C)CO)C[C@H](C)[C@@H](CN(C)S(=O)(=O)c1cn(C)cn1)O2 | inactive
61 | CC1(C)CCC2=C(O1)C(=O)c1ccccc1C2=O [alpha-LAPACHONE ] | inactive
62 | O=C(NCCN1CCOCC1)[C@]1(CCS(=O)(=O)c2ccccc2)N=C(c2ccc(OCCCO)cc2)O[C@@H]1c1ccccc1 | inactive
63 | C[C@H](CO)N1C[C@H](C)[C@H](CN(C)S(=O)(=O)c2cn(C)cn2)Oc2ccc(NS(=O)(=O)c3cn(C)cn3)cc2CC1=O | inactive
